# In PubChem BioAssay:
# Values without a mark were called inactive. How the calls were made is not given here.
# Test system: Aerobactin synthetase IucA (Klebsiella pneumoniae hvKP1)
# Experiment: Biochemical IucA enzyme inhibition primary screen of the Spectrum library (AID 1346200);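 further: 100% = wells without compound and 0% = wells lacking enzyme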
# Settings: malachite green pyrophosphate, A620, at 8 µM, stronger effect = lower value
row,SMILES,activity remaining [%]
1,Cc1ccc(C(=O)c2ccc(CC(=O)O)n2C)cc1,120
2,OC1CC2CCCC(C1)N2Cc1ccccc1 (stereo not given),93.4
3,O=C1C=CC(=O)c2c(O)c(Cl)c(Cl)c(O)c21,109
4,COc1cc(NS(C)(=O)=O)ccc1Cc1c2ccccc2nc2ccccc12,104
5,C[C@]12CCC3c4ccc(OC(=O)c5ccccc5)cc4CCC3C1CCC2=O (stereo not given in full),116
6,NC(Cc1ccc(F)cc1)C(=O)O (stereo not given),124
7,COC(=O)C(N)CS (stereo not given),122
8,CCN(CC)C(=O)c1cccc(C)c1,112
9,O=C1CC(c2ccc(O)c(O)c2)Oc2cc(O)cc(O)c21 (stereo not given),109
10,CC(C)c1c(O)c(-c2cc3c(c(C(C)C)c2O)CCC2C(C)(C)CCC[C@]32C)cc2c1CCC1C(C)(C)CCC[C@]21C (stereo not given in full),102
11,COc1cc([C@@H]2c3cc4c(cc3C(OC3O[C@@H]5COC(C)O[C@H]5[C@H](O)[C@H]3O)C3COC(=O)[C@@H]32)OCO4)cc(OC)c1O (stereo not given in full),102
12,Cc1cc(C)nc(NS(=O)(=O)c2ccc(N)cc2)n1,111
13,CN1CCOC(c2ccccc2)c2ccccc2C1 (stereo not given),110
14,COc1ccc(-c2oc3cc(OC)c(OC)c(OC)c3c(=O)c2OC)cc1,115
15,OCCOCCN1CCN(C2=Nc3ccccc3Sc3ccccc32)CC1,105
16,CC(C)(O)CC[C@@H](O)[C@](C)(O)C1CC[C@@]2(O)C3=CC(=O)C4C[C@@H](O)[C@@H](O)C[C@]4(C)C3CC[C@]12C (stereo not given in full),102
17,OC(CCN1CCCC1)(c1ccccc1)C1CCCCC1 (stereo not given),99.4
18,O=c1c(O)c(-c2ccccc2)oc2ccccc12,92.5
19,Nc1ccc(S(=O)(=O)c2ccc(N)cc2)cc1,109
20,Nc1ccn(C2O[C@H](CO)[C@@H](O)[C@@H]2O)c(=O)n1 (stereo not given in full),93.2

row,SMILES,activity remaining [%]
1,COc1ccc([C@@H]2CC(=O)c3c(O)cc(O[C@@H]4O[C@H](CO[C@H]5O[C@@H](C)[C@H](O)[C@@H](O)[C@H]5O)[C@@H](O)[C@H](O)[C@H]4O)cc3O2)cc1O,102
2,NC(=O)NC1NC(=O)NC1=O (stereo not given),113
3,C=CCCCCCCCCCCCc1ccco1,99.3
4,COc1ccc(C(C)=O)c(O)c1,83.8
5,CN1C2CC[C@@H]1CC(OC(=O)[C@H](CO)c1ccccc1)C2 (stereo not given in full),102
6,CC(=O)O[C@H]1C[C@@H](OC(C)=O)C(C)(C)C2CC(=O)[C@]3(C)C(CC[C@@]4(C)[C@H](c5ccoc5)OC(=O)[C@H]5O[C@]543)[C@]21C (stereo not given in full),107
7,CCOC(=O)c1ccc(N)cc1,113
8,NC(CSCSCC(N)C(=O)O)C(=O)O (stereo not given),95.5
9,Nc1ccccc1C(=O)CC(N)C(=O)O (stereo not given),118
10,CC(C)C1=CC2=CCC3[C@](C)(CCC[C@]3(C)C(=O)O)C2CC1 (stereo not given in full),94.8
11,O=C(O)c1cc(O)c2c(c1)[C@@H]([C@H]1c3cc(C(=O)O)cc(O)c3C(=O)c3c(O[C@H]4O[C@H](CO)[C@@H](O)[C@H](O)[C@H]4O)cccc31)c1cccc(O[C@H]3O[C@H](CO)[C@@H](O)[C@H](O)[C@H]3O)c1C2=O,98.9
12,COc1c(Cl)ccc(Cl)c1C(=O)O,108
13,CCCCCC(O)C1C(=O)OC(C)C(O)/C=C/C=C/C=C/C=C/C=C(\C)C(O)CC(O)CC(O)CC(O)CC(O)CC(O)CC1O (stereo not given),118
14,C[C@H](CCC(=O)O)[C@H]1CCC2C3C(CC[C@@]21C)[C@@]1(C)CC[C@@H](O)C[C@H]1C[C@H]3O (stereo not given in full),101
15,O=C(/C=C/C=C/c1ccc2c(c1)OCO2)N1CCCCC1,104
16,COc1ccc2c(c1)OC[C@@H](Cc1ccc(OC)c(OC)c1)[C@H]2O,109
17,Cc1cc(-c2ccccc2)nnc1NCCN1CCOCC1,110
18,CC[C@@]1(O)C(=O)OCc2c1cc1n(c2=O)Cc2cc3cc(O)ccc3nc2-1,117
19,CC1=C(C(=O)O)N2C(=O)[C@@H](NC(=O)C(N)c3ccccc3)[C@H]2SC1 (stereo not given in full),104
20,CC(C)C(C)/C=C/C(C)[C@H]1CCC2C3=CCC4CC(=O)CC[C@]4(C)C3CC[C@@]21C (stereo not given in full),92.7
